High-throughput results (PubChem BioAssay)
NR3A LBD binder: modulators (binders) of human NR3A ligand-binding domain. NR3A LBD differential scanning fluorimetry, Tm shift; 0% = protein alone, 100% = glycine-bound protein. Tm shift relative to glycine control, % at 25 µM. actives 2.5% (n = 340,000). AID 1259313;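 active = melting temperature shift of at least 10% of the positive control shift, at one fixed dose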
proKLK7 act: activates the human kallikrein-7 zymogen. P49862. purified proKLK7, EDANS-DABCYL substrate fluorescence; 100% is mature enzyme control, 0% vehicle. activation, % at 7 µM. actives 0.9% (n = 370,000);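 active = activation above the mean of all tested compounds plus 3 SD, computed per campaign excluding outliers beyond control limits, cut at about 13% in these data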
Target sequence (P49862 whole entry, looked up): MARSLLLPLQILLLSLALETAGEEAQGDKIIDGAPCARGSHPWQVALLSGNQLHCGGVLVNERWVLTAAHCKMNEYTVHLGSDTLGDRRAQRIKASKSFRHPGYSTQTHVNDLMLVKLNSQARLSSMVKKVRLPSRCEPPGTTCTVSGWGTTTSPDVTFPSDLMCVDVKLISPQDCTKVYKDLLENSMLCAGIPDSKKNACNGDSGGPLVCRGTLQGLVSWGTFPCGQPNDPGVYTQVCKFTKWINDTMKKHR
FAS-TE inh: FAS thioesterase (human) inhibition; recombinant FAS-TE, OMFH fluorogenic substrate, fluorescence endpoint; inhibition, % at 15 µM; actives 0.67% (n = 360,000); AID 602261;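 active = compounds whose normalised, plate-corrected inhibition of enzyme fluorescence in the single-dose primary screen is 50% or more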
ADAM10 inh: inhibitors of human ADAM10; actives 0.62% (n = 370,000); recombinant ADAM10, EDANS/DABCYL FRET peptide cleavage, 3 h; inhibition, % at 7 µM; O14672;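 active = inhibition above a per-campaign cutoff equal to the mean of compounds falling between control-based bounds plus 3 SD, cut at about 20% in these data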
ADAM17 inh: inhibitors of human ADAM17. P78536. AID 720648. actives 0.83% (n = 370,000). recombinant ADAM17, EDANS/DABCYL FRET peptide cleavage. inhibition, % at 6.95 µM;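 active = inhibition above the mean of compounds lying between control limits plus 3 SD, set per campaign, cut at about 8.5% in these data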
FAS-TE conf: FAS thioesterase (human) inhibition, confirmation | inhibition, % at 15 µM | recombinant FAS-TE, OMFH fluorogenic substrate, fluorescence | AID 624325 | actives 45% (n = 2,300) | shares compounds with FAS-TE inh;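 active = compounds inhibiting the enzyme by at least 50% at 15 µM in any one of the replicates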
Numbers stand for hits; i = inactive; nt = no result shown. In the library only some 4.6% were active in any assay of this set; here they are far more common.

SMILES	NR3A LBD binder	proKLK7 act	FAS-TE inh	ADAM10 inh	ADAM17 inh	FAS-TE conf
O=C(Oc1ccc(Br)cc1C(=S)N1CCCC1)c1ccccc1Cl	i	i	i	i	i	nt
O=C(c1ccccc1Oc1ccc(C(F)(F)F)cc1[N+](=O)[O-])N1CCOCC1	i	i	i	i	i	nt
COc1cc(C(=O)N/N=C/c2coc3ccc(Cl)cc3c2=O)ccc1O	i	i	59	i	i	66
CC(=O)CC[C@@H]1CC[C@]2(CCCN(C(=O)C(C)(C)C)C2)O1	nt	i	nt	i	i	nt
COC(=O)c1ccc2c(=O)n(-c3ccccc3)c(SCN3C(=O)c4ccccc4C3=O)nc2c1	i	i	62	i	i	i
c1nc(NCC2CCCC2)c2cc(-c3ccc4c(c3)OCO4)ccc2n1	nt	nt	nt	i	i	nt
CCOC(=O)N1CCN(C(=O)C[C@H]2C[C@@]3(C(=O)OC)C(=C[C@H](C(C)C)O[C@@H]3C3CC3)N(CCC3=CCCCC3)C2=O)CC1	nt	i	nt	i	i	nt
O=C(CSc1nnc(-c2c[nH]c3ccccc23)o1)N1c2ccccc2CCc2ccccc21	i	i	55	i	i	i
CCOC(=O)Cn1cc(CN2C(C(=O)OC)CN(Cc3ccc(Cl)cc3)CCS2(=O)=O)nn1 (stereo unspecified)	nt	i	nt	i	i	nt
COc1ccc(C2CC(c3ccccc3)=NN2c2ccc(S(N)(=O)=O)cc2)cc1 (stereo unspecified)	i	i	i	i	i	nt
Cc1ccc(CN[C@@H]2CC[C@@]34CCCN3C(=O)CCC[C@H]4C2)cc1	nt	nt	nt	i	i	nt
O=C(/C=C/c1ccc(Cl)cc1Cl)N1CCN(c2ccc([N+](=O)[O-])c(N3CCOCC3)c2)CC1	i	i	65	i	i	i
CC(C)C(c1nnnn1Cc1ccccc1)N(Cc1ccco1)Cc1cccs1 (stereo unspecified)	i	i	i	i	i	nt
Cc1ccc(-c2cc(C(=O)NCCCN3CCOCC3)c3ccc(Cl)c(C)c3n2)cc1	i	i	i	i	i	nt
O=[N+]([O-])c1cccc(OCCN2CCC(Cc3ccccc3)CC2)c1	i	i	63	i	i	67
O=C(CSc1nc2cc([N+](=O)[O-])ccc2n1-c1ccccc1)NCc1ccc2c(c1)OCO2	i	i	52	i	i	i
C[C@@]12C(=O)Nc3ccc(F)cc3C(=O)N1[C@H]1c3cc(Cl)ccc3OC[C@@H]1[C@@H]2c1ccccc1	i	i	85	i	i	i
COc1ccc(C2NC(c3ccc(OC)cc3)C(c3ccccc3)C(=O)C2c2ccccc2)cc1 (stereo unspecified)	i	i	62	i	i	i
O=C(O)COCC(=O)Nc1ccc2c(c1)oc1ccccc12	i	i	i	i	i	nt
O=S1(=O)c2c(NCc3ccco3)cccc2Oc2ccccc2CN1Cc1cn(Cc2ccc(F)cc2)nn1	nt	i	nt	i	i	nt
CN(C)c1ccc(P(=O)(Nc2cccc(C(F)(F)F)c2)N2CCOCC2)c(NC(=O)c2cccs2)c1 (stereo unspecified)	i	i	53	i	i	i
Cc1ccc2c(c1)[C@H]1[C@H](CO2)[C@H](c2ccccc2)[C@]2(C)C(=O)Nc3ccc(Br)cc3C(=O)N12	i	i	96	i	i	i
CCC(=O)Nc1ccc(C(=O)NNC(=O)c2ccc([N+](=O)[O-])cc2)cc1	i	i	i	i	i	nt
CCC(NC(=O)c1ccc2c(c1)c(C)c(C)n2Cc1ccc(-c2ccccc2C#N)cc1)c1ccccc1 (stereo unspecified)	nt	i	nt	i	i	nt
CC(NC(=O)Cn1cc([N+](=O)[O-])cn1)c1ccc(C(C)(C)C)cc1 (stereo unspecified)	i	i	76	i	i	55
SMILES	NR3A LBD binder	proKLK7 act	FAS-TE inh	ADAM10 inh	ADAM17 inh	FAS-TE conf
CC1N(C)c2cc(NC(=O)c3cccs3)c(P(=O)(Nc3ccc([N+](=O)[O-])cc3)N3CCOCC3)cc2C1(C)C (stereo unspecified)	i	i	52	i	i	i
O=C(COc1ccc2c(-c3ccccc3)cc(=O)oc2c1)N[C@@H](Cc1c[nH]c2ccc(O)cc12)C(=O)O	i	i	74	i	i	70
C[C@@]12C(=O)Nc3cc(Cl)ccc3C(=O)N1[C@H]1c3ccccc3OC[C@@H]1[C@@H]2c1ccccc1	i	nt	87	nt	nt	i
O=C(CSc1ncnc2c1cnn2-c1ccccc1)NC1CCCC1	i	i	61	i	i	55
COc1cc(C(=O)Oc2ccccc2/C=N/NC(=O)c2ccc(Cl)cc2)cc(OC)c1OC	i	i	54	i	i	i
CCOC1=C2CN(S(=O)(=O)c3ccc(C)cc3)[C@H](c3ccccc3)C[C@H]2n2c(=O)n(-c3ccccc3)c(=O)n2C1	nt	i	70	i	i	i
COC(C(=O)Nc1ccc(S(=O)(=O)Nc2ccc(F)cc2)cc1)c1ccccc1 (stereo unspecified)	i	i	i	i	i	nt
COc1cc(/C=N/NC(=O)C(Cc2c[nH]c3ccccc23)NC(=O)OCc2ccccc2)cc([N+](=O)[O-])c1O (stereo unspecified)	i	i	75	41	9.1	75
COC(=O)c1cccc(OCC(C)CN2CCC(C(O)(c3ccccc3)c3ccccc3)CC2)c1 (stereo unspecified)	nt	i	nt	i	i	nt
Fc1cccc(NC(=S)Nc2cccc3ccccc23)c1	i	i	i	i	i	nt
Cc1ccnc(NC(=S)N2CC3CN(c4cccc(C(F)(F)F)c4)CC3C2)c1 (stereo unspecified)	nt	nt	nt	i	i	nt
COc1ccc(S[C@]2(C(=O)NCCCN(C)C)CC(=O)N[C@@H]2c2ccc(OC)cc2)cc1	nt	i	nt	i	i	nt
N#Cc1c(-c2cccs2)nc(SCc2ccc(Cl)cc2)[nH]c1=O	i	i	66	i	i	79
COc1ccc2cc3cc(C(=O)Nc4cc(OC)c(OC)c(OC)c4)oc3nc2c1	i	i	i	i	i	nt
CC(C)(C)SCCNC(=O)c1ccc(Cl)c([N+](=O)[O-])c1	i	i	53	i	i	68
COc1ccc(C(=O)N/N=C\c2coc3ccc(Cl)cc3c2=O)cc1	i	i	i	i	i	nt
COc1ccc(NC(=O)CCNS(=O)(=O)c2cc(Br)cnc2N)cc1OC	i	i	i	i	i	nt
O=C(/C=C/c1cccc([N+](=O)[O-])c1)NCc1ccc2c(c1)OCO2	i	i	68	i	i	82
O=C(C[C@H]1C[C@H](C(=O)N2CCOCC2)[C@@]2(CCC3CCCC3)c3[nH]c4ccc(Cl)cc4c3CCN2C1=O)NCCc1ccccn1	i	i	83	i	i	93
